Laboratory results as given in PubChem BioAssay (Tox21).
Records with an inconclusive call do not appear. The source made the active and inactive calls. Unless noted, calls follow the shape of the dose curve; as a rule, active = well fitted curve in the direction sought with a large enough effect in the repeat runs; inconclusive = weak or mixed curves; inactive = no such curve, though single readings can be large; an effect the other way counts as inactive or inconclusive.

Columns and labels:
[1] = qHTS assay to identify small molecule antagonists of the estrogen related receptor (ERR) signaling pathway from Tox21 library - cell viability counter screen (AID 1224834); also: nearly all actives have a fitted effect of over 30% in size; also: potency is read from the fitted curve at half-maximal effect
In short: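 ERR reporter cells were plated 6 h before compound addition, then exposed to test compounds in DMSO for 17.5 h at 37 C. Viability was read as CellTiter-Fluor fluorescence after a 30-minute incubation at 37 C.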

[2] = biological target: Luciferin 4-monooxygenase (Photinus pyralis) (UniProt P08659); assay: qHTS assay to identify small molecule inhibitors of firefly luciferase (AID 1224835); also: nearly all actives have a fitted effect of over 25% in size; also: potency is read from the fitted curve at half-maximal effect; as to activity change, negative = inhibition: series mostly up to about 120 µM
Sequence of Luciferin 4-monooxygenase (Photinus pyralis) (P08659 whole entry, looked up): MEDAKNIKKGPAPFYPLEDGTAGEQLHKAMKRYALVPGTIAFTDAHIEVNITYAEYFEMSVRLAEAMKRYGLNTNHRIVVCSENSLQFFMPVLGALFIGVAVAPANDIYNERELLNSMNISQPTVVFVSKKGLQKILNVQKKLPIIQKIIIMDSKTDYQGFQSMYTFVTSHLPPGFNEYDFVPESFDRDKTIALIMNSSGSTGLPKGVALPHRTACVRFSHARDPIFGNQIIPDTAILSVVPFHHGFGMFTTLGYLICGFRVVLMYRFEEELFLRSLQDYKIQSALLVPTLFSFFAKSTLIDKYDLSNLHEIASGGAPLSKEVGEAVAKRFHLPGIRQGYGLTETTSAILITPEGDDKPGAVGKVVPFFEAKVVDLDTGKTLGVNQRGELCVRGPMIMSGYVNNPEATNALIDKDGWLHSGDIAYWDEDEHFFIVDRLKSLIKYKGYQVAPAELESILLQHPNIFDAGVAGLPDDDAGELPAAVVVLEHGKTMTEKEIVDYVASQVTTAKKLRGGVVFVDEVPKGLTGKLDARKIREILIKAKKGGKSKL
In short: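 Quantitative HTS format; KM concentrations of both substrates. Purified P. pyralis FLuc activity quantified from luminescence images.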

[3] = qHTS assay to identify small molecule agonists of the constitutive androstane receptor (CAR) signaling pathway - cell viability counter screen (AID 1224836); also: nearly all actives have a fitted effect of over 45% in size; also: potency is read from the fitted curve at half-maximal effect; as to viability change, negative = cytotoxic: series mostly up to about 92 µM
In short: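 Double-stable HepG2 hepatoma cells (hCAR plus CYP2B6-2.2kb) are treated for 23 h at 37 C with test compounds in 15-point concentration series. PK11195 at 0.75 uM final is co-added. Cell viability is quantified by CellTiter-Fluor.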

[4] = qHTS assay to identify small molecule antagonists of the constitutive androstane receptor (CAR) signaling pathway - cell viability counter screen (AID 1224837); also: nearly all actives have a fitted effect of over 45% in size; also: potency is read from the fitted curve at half-maximal effect; as to activity change, negative = cytotoxicity: series mostly up to about 92 µM
In short: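 HepG2 cells stably expressing hCAR and a CYP2B6-2.2kb reporter were plated and pre-incubated 4 hr at 37 C/5% CO2, then given compounds at 15 concentrations plus 50 nM CITCO (final). After 23 hr, viability was read by CellTiter-Fluor fluorescence.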

[5] = biological target: Nuclear receptor subfamily 1 group I member 3 (Homo sapiens) (UniProt Q14994); assay: qHTS assay to identify small molecule antagonists of the constitutive androstane receptor (CAR) signaling pathway (AID 1224838); also: nearly all actives have a fitted effect of over 40% in size
Sequence of Nuclear receptor subfamily 1 group I member 3 (Homo sapiens) (Q14994 whole entry, looked up): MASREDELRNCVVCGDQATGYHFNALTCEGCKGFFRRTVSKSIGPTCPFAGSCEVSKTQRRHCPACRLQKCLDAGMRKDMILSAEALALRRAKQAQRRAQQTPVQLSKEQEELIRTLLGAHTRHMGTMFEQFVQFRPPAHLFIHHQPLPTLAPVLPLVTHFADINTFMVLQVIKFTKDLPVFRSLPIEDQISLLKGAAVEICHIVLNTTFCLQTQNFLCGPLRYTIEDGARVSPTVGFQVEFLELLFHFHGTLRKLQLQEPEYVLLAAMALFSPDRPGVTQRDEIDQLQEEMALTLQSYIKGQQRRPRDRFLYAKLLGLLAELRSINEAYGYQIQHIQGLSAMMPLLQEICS
In short: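 HepG2 cells stably co-transfected with hCAR and a CYP2B6-2.2kb luciferase reporter were seeded 4 h before compound addition at 15 concentrations. Cells were stimulated with 50 nM CITCO (final) for 24 h at 37 C; luciferase luminescence was then read.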

[6] = biological target: Nuclear receptor subfamily 1 group I member 3 (Homo sapiens) (UniProt Q14994); assay: qHTS assay to identify small molecule agonists of the constitutive androstane receptor (CAR) signaling pathway (AID 1224839); also: nearly all actives have a fitted effect of over 15% in size; also: potency is read from the fitted curve at half-maximal effect;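 as to activation: HepG2 cells stably carrying human CAR and a CYP2B6 luciferase reporter; series mostly up to about 92 µM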
In short: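 Readout: firefly luciferase luminescence via ONE-Glo. System: HepG2 double-stable for hCAR and CYP2B6-2.2kb. Conditions: 15-point compound titration, PK11195 at 0.75 uM final, 24 h incubation.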

[7] = qHTS assay to identify small molecule antagonists of the estrogen related receptor signaling pathway with the pleiotropic PPARgamma coactivator (PGC) from Tox21 10K library - cell viability counter screen (AID 1224840; active = well fitted cell-killing curve with a large enough effect in the repeat runs, not every such curve was filed as active; also: nearly all actives have a fitted effect of over 40% in size; also: potency is read from the fitted curve at half-maximal effect)
In short: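 PGC/ERR cells were seeded at 2,000 cells/well and left 6 hours at 37 C/5% CO2 before pin-tool addition of compounds in DMSO. After 17.5 hours at 37 C, CellTiter-Fluor was added and fluorescence read 30 minutes later.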

[8] = qHTS assay to identify small molecule antagonists of the estrogen related receptor signaling pathway with the pleiotropic PPARgamma coactivator (PGC) from Tox21 10K library (AID 1224841; call rule not given here; also: actives are mostly falling curves and most rising ones were filed inactive; nearly all actives have a fitted effect of over 50% in size; also: potency is read from the fitted curve at half-maximal effect; as to activity, negative = inhibition: series mostly up to about 92 µM)
In short: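 PGC/ERR reporter cells were seeded at 2,000 cells/well and held 6 hours at 37 C/5% CO2 before pin-tool addition of compounds in DMSO. After 18 hours at 37 C, One-Glo was added and luminescence read after 30 minutes at room temperature.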

[9] = qHTS assay to identify small molecule agonists of the estrogen related receptor signaling pathway with the pleiotropic PPARgamma coactivator (PGC) from Tox21 10K library (AID 1224842); also: nearly all actives have a fitted effect of over 15% in size
In short: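 PGC/ERR reporter cells (NTP line) were seeded 2,000 per well, rested 6 h at 37 C/5% CO2, then pin-dosed with compounds in DMSO for 18 h at 37 C; luciferase read by One-Glo luminescence after 30 min at room temperature.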
% is scaled to controls: 0 for no effect and ±100 for the full control effect.

CN(C)CCOC1=Cc2ccccc2Sc2ccc(Cl)cc21
inactive: Potency [1] | Potency [2] | Potency [3] | Potency [4] | Potency [5] | Potency [6] | Potency [7] | Potency [8]

O=C(CS)OCCOC(=O)CS
inactive: Potency [1] | Potency [2] | Potency [3] | Potency [4] | Potency [5] | Potency [6] | Potency [7] | Potency [8]

COC(=O)c1cc(Cl)ccc1NS(=O)(=O)C(F)(F)F
inactive: Potency [1] | Potency [2] | Potency [3] | Potency [4] | Potency [5] | Potency [6] | Potency [7] | Potency [8] | Potency [9]

CC(C)OCC1CO1 (stereo unspecified)
inactive: Potency [1] | Potency [2] | Potency [3] | Potency [4] | Potency [5] | Potency [6] | Potency [7] | Potency [8] | Potency [9]

CN1C(=O)CC(C)(c2ccccc2)C1=O (stereo unspecified)
inactive: Potency [1] | Potency [2] | Potency [3] | Potency [4] | Potency [5] | Potency [6] | Potency [7] | Potency [8]

O=C(O)c1ccccc1NCCc1ccccc1
active: Potency [2] 27.5 µM | Potency [6] 26.6 µM
inactive: Potency [1] | Potency [3] | Potency [4] | Potency [5] | Potency [7] | Potency [8]

CC1(C)C(=O)N(Br)C(=O)N1Cl
inactive: Potency [1] | Potency [2] | Potency [3] | Potency [4] | Potency [5] | Potency [6] | Potency [7] | Potency [8] | Potency [9]

O=c1[nH]c2ccc(S(=O)CCN3CCC(Cc4ccc(F)cc4)CC3)cc2o1 (stereo unspecified)
inactive: Potency [1] | Potency [2] | Potency [3] | Potency [4] | Potency [5] | Potency [6] | Potency [7] | Potency [8]

Cc1cc2nc3ccc(=[N+](C)C)cc-3sc2cc1N
active: Potency [1] 2.66 µM | Potency [2] 9.77 µM | Potency [3] 21.1 µM | Potency [4] 10.6 µM | Potency [6] 8.41 µM | Potency [7] 13.3 µM | Potency [8] 2.66 µM
inactive: Potency [5] | Potency [9]

CCOC(=O)C(C)Oc1ccc(Oc2nc3ccc(Cl)cc3o2)cc1 (stereo unspecified)
active: Potency [2] 39.9 µM
inactive: Potency [1] | Potency [3] | Potency [4] | Potency [5] | Potency [7] | Potency [8]

O=Cc1c(Cl)cccc1Cl
inactive: Potency [1] | Potency [2] | Potency [3] | Potency [4] | Potency [5] | Potency [6] | Potency [7] | Potency [8] | Potency [9]

C=CC(C)=CCC=C(C)C
inactive: Potency [1] | Potency [2] | Potency [3] | Potency [4] | Potency [5] | Potency [6] | Potency [7]

CCN(Cc1cccc(S(=O)(=O)O)c1)c1ccc(C(=C2C=CC(=[N+](CC)Cc3cccc(S(=O)(=O)[O-])c3)C=C2)c2ccccc2)cc1
active: Potency [2] 22.3 µM
inactive: Potency [1] | Potency [3] | Potency [4] | Potency [5] | Potency [6] | Potency [7] | Potency [8] | Potency [9]

CC1CC(O)CC(C)(C)C1 (stereo unspecified)
inactive: Potency [1] | Potency [2] | Potency [3] | Potency [4] | Potency [5] | Potency [6] | Potency [7] | Potency [8] | Potency [9]

COC(OC)(C(=O)c1ccccc1)c1ccccc1
active: Potency [6] 15.3 µM
inactive: Potency [1] | Potency [2] | Potency [3] | Potency [4] | Potency [5] | Potency [7] | Potency [8] | Potency [9]

O=C(O)Cc1ccc(-c2ccccc2)cc1
inactive: Potency [1] | Potency [2] | Potency [3] | Potency [4] | Potency [5] | Potency [6] | Potency [7] | Potency [8] | Potency [9]

COc1cc2[nH]c(=O)[nH]c(=O)c2cc1OC
inactive: Potency [1] | Potency [2] | Potency [3] | Potency [4] | Potency [5] | Potency [6] | Potency [7] | Potency [8] | Potency [9]

ON(Cc1ccccc1)Cc1ccccc1
inactive: Potency [1] | Potency [2] | Potency [3] | Potency [4] | Potency [5] | Potency [7]

CSc1ccc(Oc2ccc(S(N)(=O)=O)cc2CN(C)C)cc1C
inactive: Potency [1] | Potency [2] | Potency [3] | Potency [4] | Potency [5] | Potency [6] | Potency [7] | Potency [8]

C=CCCCCCCCCCCCCCCCC
inactive: viability change, negative = cytotoxic [1] 0.934% [at 8.39 µM] | activity change, negative = inhibition [2] 0.644% [at 10.5 µM] | viability change, negative = cytotoxic [3] -0.127% [at 8.39 µM] | activity change, negative = cytotoxicity [4] 3.23% [at 8.39 µM] | activity, negative = inhibition [5] 0.748% [at 8.39 µM] | activation [6] -5.43% [at 8.39 µM] | viability change, negative = cytotoxic [7] 2.55% [at 8.39 µM] | activity, negative = inhibition [8] -28.3% [at 8.39 µM] | activation [9] 0.156% [at 8.39 µM]

CC1(C)O[C@@H]2C[C@H]3[C@@H]4CCC5=CC(=O)C=C[C@]5(C)[C@H]4[C@@H](O)C[C@]3(C)[C@]2(C(=O)CO)O1
inactive: Potency [1] | Potency [2] | Potency [3] | Potency [4] | Potency [5] | Potency [6] | Potency [7] | Potency [8]

c1ccc(COCc2ccccc2)cc1
inactive: Potency [1] | Potency [2] | Potency [3] | Potency [4] | Potency [5] | Potency [6] | Potency [7] | Potency [8]

Nc1ccc(S(=O)(=O)O)cc1
inactive: Potency [1] | Potency [2] | Potency [3] | Potency [4] | Potency [5] | Potency [6] | Potency [7] | Potency [8]
